The values that follow come from PubChem BioAssay.

Test [1] can be described thus: inhibitors of TNFa-induced NFkB p65 translocation, primary screen, imaging, HUVEC, MLSMR starter and 10KST1 sets (AID 438;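 active = inhibition above 20% together with a positive visual image hit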;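 also: compound added about 3h40 before a 20 min TNFalpha stimulation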;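 as to inhibition: signal is the nuclear over cytoplasmic p65 intensity ratio per well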). As to conditions: HUVEC TNFa-induced p65 nuclear translocation; cell count: measured here: nuclei count (cytotoxicity indicator), at 2.08 µM; inhibition: at 2 µM, stronger effect = higher value, 0% TNFa-plus-vehicle, 100% no-TNFa wells.
Test [2] can be described thus: inhibitors of mutant huntingtin aggregation, primary screen, imaging, exon1htt(103Q)mCFP cells, high-content imaging (AID 483;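 active = visual image review flags a hit and inhibition of aggregation exceeds 20%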;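 also: compound exposure lasted 3 days before fixation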;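 as to nuclei count: percent of the per-plate median nuclei count of sample wells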). As to conditions: exon1htt(103Q)mCFP cell line, aggregate imaging, at 2 µM; inhibition of aggregation: stronger effect = higher value; nuclei count: measured here: cell count, toxicity.
Test [3] is described as follows: inhibitors of E-selectin induction by TNFa, primary screen, imaging, HUVEC, immunofluorescence, MLSMR starter and 10KST1 sets (AID 487;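 active = visually confirmed hit in the image check and inhibition above 20%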;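 as to inhibition: signal is fraction of cell area covered by stained E-selectin grains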;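 as to nuclei count: 100% = median nuclei count of all wells on the same plate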). As to conditions: HUVEC TNFalpha-induced E-selectin immunofluorescence imaging, at 2 µM; inhibition: stronger effect = higher value; nuclei count: measured here: cell number, toxicity.
The target in test [4] is Voltage-gated potassium channel subunit beta-2 (Rattus norvegicus) (UniProt P62483). The experiment in a line: KvBeta enzyme negative modulators, primary screen, biochemical, NADPH fluorescence (AID 622;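 active = fluorescence slope higher than the sample average by over 3 SD, cut at about -0.22 in these data, passing the limit was not always enough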;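 also: slope of raw intensity against log time taken from 70 to 1610 s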). As to conditions: recombinant KvBeta, 4-cyanobenzaldehyde reduction, at 10 µM, stronger effect = higher value.
Voltage-gated potassium channel subunit beta-2 (Rattus norvegicus), sequence (P62483 whole entry, looked up): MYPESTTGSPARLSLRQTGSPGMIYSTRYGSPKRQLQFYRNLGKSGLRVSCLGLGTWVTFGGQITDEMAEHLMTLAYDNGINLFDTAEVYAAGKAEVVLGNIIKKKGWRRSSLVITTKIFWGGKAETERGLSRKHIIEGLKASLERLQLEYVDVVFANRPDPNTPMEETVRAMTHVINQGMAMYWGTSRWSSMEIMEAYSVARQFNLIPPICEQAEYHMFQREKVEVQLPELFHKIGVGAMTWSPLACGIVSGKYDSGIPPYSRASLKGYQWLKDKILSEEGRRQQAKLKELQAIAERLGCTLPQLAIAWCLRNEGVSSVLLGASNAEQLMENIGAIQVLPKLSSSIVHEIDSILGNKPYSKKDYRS
For test [5] the target is unchanged. The experiment in a line: KvBeta positive modulators, primary screen, biochemical, NADPH fluorescence (AID 623;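 active = NADPH fluorescence slope more negative than the mean of all samples by about 3 SD, 99.7% confidence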;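 also: fluorescence intensity change per second fitted from 20 to 320 s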). As to conditions: Recombinant KvBeta, NADPH fluorescence decrease slope, 10 min; at 10 µM; stronger effect = lower value.
In test [6] the target is Alpha-2C adrenergic receptor (Homo sapiens) (UniProt P18825). The experiment in a line: modulators of alpha2C/GIRK thallium flux, primary screen, cell-based, HEK293 alpha2C/GIRK1/2 (AID 624).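 Also: slope of fluorescence ratio to pre-addition baseline per second over 15 to 24 s.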 As to conditions: thallium flux BTC fluorescence, at 10 µM, actives lie on both sides.
Alpha-2C adrenergic receptor (Homo sapiens), sequence (P18825 whole entry, looked up): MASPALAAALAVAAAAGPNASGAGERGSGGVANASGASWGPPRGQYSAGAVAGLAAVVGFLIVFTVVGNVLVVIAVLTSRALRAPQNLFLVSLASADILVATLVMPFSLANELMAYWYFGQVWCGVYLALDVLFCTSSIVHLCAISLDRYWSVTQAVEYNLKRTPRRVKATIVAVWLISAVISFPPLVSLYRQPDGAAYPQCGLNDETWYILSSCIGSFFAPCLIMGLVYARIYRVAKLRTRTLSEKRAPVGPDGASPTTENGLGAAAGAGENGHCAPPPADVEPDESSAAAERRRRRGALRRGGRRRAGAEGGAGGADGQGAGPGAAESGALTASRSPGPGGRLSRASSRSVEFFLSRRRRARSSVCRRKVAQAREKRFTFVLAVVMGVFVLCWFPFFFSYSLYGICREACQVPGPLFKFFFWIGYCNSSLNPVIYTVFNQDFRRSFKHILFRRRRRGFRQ
A short description of test [7]: inhibitors of Sendai virus-induced IRF3 signaling, primary screen, TLR/RLR signaling modifier project, cell-based, Sendai virus stimulus, luciferase, 10K MLSCN set (AID 602276;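 active = inhibition at or above 50% at 10 µM; inactive = inhibition below 50%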;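 also: firefly luciferase from ISG56 promoter only with Renilla not read in this screen; 0% = Sendai virus plus DMSO and 100% = medium plus DMSO without virus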). As to conditions: HEK293 RL24 IRF3 luciferase reporter, at 10 µM, stronger effect = higher value. A general note: A reporter such as luciferase makes a cellular process visible.
Test [8] is described as follows: inhibitors of poly I:C-induced TLR3 signaling, primary screen, cell-based, poly I:C stimulus, luciferase, 10K MLSCN set (AID 602277;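 active = inhibition of the reporter signal at or above 50%; inactive = inhibition below 50%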). Particulars: HEK293-TLR3 RL24 IRF3 luciferase reporter, at 10 µM, stronger effect = higher value.

Calls of active or inactive are those of the source.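 The calls were made as follows, unless noted: active = fluorescence slope after compound addition differing from the mean of all screened samples at 99.7% confidence, in either direction; inactive = the rest.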

Regarding `COc1ccccc1NC(=O)Cc1noc(CSc2cc(C)c3ccccc3n2)n1`, the cell count in test [1] was determined as 572. Further, the inhibition was -12.8% (inactive) in test [1], -160% (inactive) in test [3], 6.32% (inactive) in test [7] and -8.68% (inactive) in test [8]. Further, the inhibition of aggregation in test [2] was 25.7% (inactive). The figures for the nuclei count in test [2] and in test [3] were 81.6% and 95.9%, respectively. In test [4], the fluorescence slope is -0.337 (inactive). The NADPH fluorescence slope in test [5] is -5.3e-05 (inactive). Further, the slope in test [6] was 0.00168 (inactive).

`COc1cc2cc(C(c3nnnn3C3CCCC3)N(C)C3CCCCC3)c(=O)[nH]c2cc1OC` (centres undefined): the cell count in test [1] is 537. The inhibition in test [1] was -13.2% (inactive); in test [3], -15.9% (inactive); in test [7], 12.4% (inactive); in test [8], 22% (inactive). Moreover, the inhibition of aggregation in test [2] is -34.3% (inactive). The nuclei count came out at 100% in test [2] and 108% in test [3]. In addition, the fluorescence slope in test [4] is -0.465 (inactive). Further, the NADPH fluorescence slope in test [5] is -2e-05 (inactive). Besides, in test [6], the slope is 0.007 (inactive).

`CCOc1ccc(CNC(=O)C2CCCN(S(C)(=O)=O)C2)cc1OC` (centres undefined): the cell count in test [1] was 664. Also, the inhibition is -7.1% (inactive) in test [1], -95.3% (inactive) in test [3], 9.09% (inactive) in test [7] and 12% (inactive) in test [8]. Moreover, the inhibition of aggregation in test [2] is 11.9% (inactive). For the same compound, the nuclei count was determined as 84% in test [2] and 136% in test [3]. In addition, the fluorescence slope in test [4] was -0.356 (inactive). In addition, the NADPH fluorescence slope in test [5] was -1.3e-05 (inactive). Besides, in test [6], the slope was 0.00564 (inactive).

Consider `Cn1c2ccccc2c2ncn(CCCN3CCOCC3)c(=O)c21`, for which the cell count in test [1] was found to be 715. The inhibition in test [1] was -0.6% (inactive); in test [3], 5.6% (inactive); in test [7], 5.16% (inactive); in test [8], 23.7% (inactive). Further, the inhibition of aggregation in test [2] is -15.1% (inactive). In addition, the nuclei count in test [2] turned out to be 94%; in test [3], 113%. Moreover, the fluorescence slope in test [4] was -0.383 (inactive). Further, in test [5], the NADPH fluorescence slope is 2e-05 (inactive). Moreover, in test [6], the slope was 0.00539 (inactive).

Regarding `COc1ccc(-n2ncc3c(=O)n(CC(=O)OCc4ccccc4)cnc32)cc1`, the cell count in test [1] worked out at 506. Besides, the inhibition is 5.2% (inactive) in test [1], -26% (inactive) in test [3], -0.623% (inactive) in test [7] and 3.88% (inactive) in test [8]. Further, the inhibition of aggregation in test [2] was -19.6% (inactive). Further, the values for the nuclei count in test [2] and in test [3] were 94.6% and 101%, respectively. For the same compound, the fluorescence slope in test [4] was -0.377 (inactive). Besides, the NADPH fluorescence slope in test [5] is -4.4e-05 (inactive). For the same compound, in test [6], the slope was 0.00543 (inactive).

With `CSc1cccc(NS(=O)(=O)c2ccccc2)c1`, the cell count in test [1] came to 420. The inhibition was -1.4% (inactive) in test [1], -38% (inactive) in test [3], 9.48% (inactive) in test [7] and 27.9% (inactive) in test [8]. The inhibition of aggregation in test [2] is -3.4% (inactive). For the same compound, the nuclei count in test [2] is 99.5%; in test [3] it was 106%. The fluorescence slope in test [4] is -0.283 (inactive). Besides, the NADPH fluorescence slope in test [5] is -2.2e-05 (inactive). Further, the slope in test [6] is 0.00527 (inactive).

With `COc1ccc2[nH]c(=O)c(CN(C(=O)c3cccnc3)c3ccccc3OC)cc2c1`, in test [1], the cell count is 466. Also, the inhibition in test [1] was -3.3% (inactive); in test [3], -19.8% (inactive); in test [7] it was 12.5% (inactive); in test [8], 22.6% (inactive). Further, the inhibition of aggregation in test [2] was -3% (inactive). In addition, the nuclei count turned out to be 114% in test [2] and 113% in test [3]. The fluorescence slope in test [4] is -0.449 (inactive). Besides, in test [5], the NADPH fluorescence slope was 1.5e-05 (inactive). The slope in test [6] was 0.00765 (inactive).

Turning to `CCOC(=O)N1CCN(c2c(NCC3CCN(Cc4cccc(C)c4)CC3)c(=O)c2=O)CC1`, in test [1], the cell count stood at 577. Further, the inhibition in test [1] was -2.7% (inactive); in test [3], -67.1% (inactive); in test [7], 5.85% (inactive); in test [8], 23.9% (inactive). For the same compound, the inhibition of aggregation in test [2] is 25.8% (inactive). Further, the nuclei count in test [2] stood at 104%; in test [3], 129%. Also, the fluorescence slope in test [4] is -0.507 (inactive). The NADPH fluorescence slope in test [5] was -2.1e-05 (inactive). In addition, in test [6], the slope was 0.00653 (inactive).

Consider `O=C(O)CCc1ccc(-c2ccc(Br)cc2)n1CC(=O)O`, for which the cell count in test [1] turned out to be 339. The inhibition was 7.5% (inactive) in test [1], -65% (inactive) in test [3], 10.9% (inactive) in test [7] and 28.5% (inactive) in test [8]. Also, the inhibition of aggregation in test [2] is -4.6% (inactive). For the same compound, the nuclei count stood at 90% in test [2] and 112% in test [3]. Moreover, in test [4], the fluorescence slope was -0.378 (inactive). In test [5], the NADPH fluorescence slope is -5.5e-05 (inactive). In test [6], the slope was 0.00594 (inactive).

What is called inhibition is the relative decrease from the control value, in per cent.
